Compound activity from PubChem.
In the library only some 2.5% were active in any assay of this set; here they are far more common.
MRP-1 activ – MRP-1 activation. H69AR cells + doxorubicin, viability rescue, CellTiter-Glo. viability increase, % at 10 µM. actives 0.61% (n = 140,000). AID 799;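 active = viability gain under doxorubicin at or above a set limit, the compound median plus 3 SD, cut at about 4.7% in these data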;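 note: MRP-1 overexpressing cells given doxorubicin 25 µM after compound pretreatment; 18-22 h compound pretreatment then 72 h with doxorubicin before readout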
Measles CPE – protection of cells from measles virus. Measles virus-infected cells, CPE protection, absorbance. protection (pct of control), % at 4 µM. actives 1.5% (n = 140,000). AID 841; in the data active = protection mostly above about 24%, no sharp cut-off; inactive = mostly below about 26%
sEH act – activators of human soluble epoxide hydrolase; P34913; purified human sEH enzymatic activity, activator screen; activation, % at 2 µM; actives 0.04% (n = 91,000); AID 717; in the data active = activation above about 37%
Target sequence (P34913 whole entry, looked up): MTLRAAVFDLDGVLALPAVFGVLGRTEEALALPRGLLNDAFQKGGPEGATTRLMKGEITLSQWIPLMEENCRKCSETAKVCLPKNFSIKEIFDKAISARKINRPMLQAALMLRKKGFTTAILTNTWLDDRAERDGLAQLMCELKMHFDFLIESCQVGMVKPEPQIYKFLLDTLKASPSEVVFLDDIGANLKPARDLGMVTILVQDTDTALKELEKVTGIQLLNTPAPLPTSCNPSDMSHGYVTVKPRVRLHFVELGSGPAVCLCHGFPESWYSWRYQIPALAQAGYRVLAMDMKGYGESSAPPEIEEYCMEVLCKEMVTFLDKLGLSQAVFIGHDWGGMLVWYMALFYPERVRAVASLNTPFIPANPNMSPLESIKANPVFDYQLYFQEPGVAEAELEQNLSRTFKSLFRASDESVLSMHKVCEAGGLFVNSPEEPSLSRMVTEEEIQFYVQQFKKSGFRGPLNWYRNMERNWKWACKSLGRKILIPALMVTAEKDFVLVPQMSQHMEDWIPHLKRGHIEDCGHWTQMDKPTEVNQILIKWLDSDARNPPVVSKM
MRP reversal – compounds reversing MRP-mediated drug resistance. H69AR cells + 2 uM doxorubicin, CellTiter-Glo, 72 h. differential viability (reversal), % at 10 µM. actives 0.04% (n = 85,000). AID 602;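 active = viability drop by adding the cancer drug above about 55%, with treated viability meeting a 40% cutoff, limit read from the data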;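 note: larger differential means the compound sensitizes cells more to doxorubicin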
sEH inh – blocks human soluble epoxide hydrolase activity. recombinant human sEH enzymatic activity assay. inhibition, % at 2 µM. actives 0.34% (n = 91,000); in the data active = inhibition above about 80%
sdo1 growth – sdo1-depleted yeast growth rescue. S. cerevisiae sdo1-depleted JHY4D growth rescue, OD600 30 h; hits give high values; pdr5 snq2 efflux-pump mutant strain. z-score at 10 µM. actives 0.21% (n = 140,000);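 active = z-score above 3 at both the 24 hr and the 30 hr optical density reads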
A number is an active result; n = inactive; x = no result given.

SMILES	MRP-1 activ	Measles CPE	sEH act	MRP reversal	sEH inh	sdo1 growth
N#C/C(=C\c1cn(CCOc2ccccc2)c2ccccc12)C(=O)NCc1cccs1	n	n	x	x	x	n
CCOC(=O)N1CCC(Nc2nc3ccccc3n3nnnc23)CC1	n	34	x	n	x	n
CC(=O)N(CCCN1CCOCC1)Cc1ccncc1	n	57	n	n	n	n
Cc1cccc(C(=O)NC(=S)N2CCN(C(=S)NC(=O)c3cccc(C)c3)CC2)c1	n	n	x	x	x	n
NC(=O)Nc1ccc(F)cc1	n	70	n	n	n	n
CC(/C=C1\SC(=S)N(CCCC(=O)Nc2ccc(C(=O)O)c(O)c2)C1=O)=C\c1ccccc1	4.8	n	x	x	x	n
Cc1ccc2cc3c(N)[nH]nc3nc2c1	n	n	x	x	x	n
Cc1cccc(N2C(=O)CC(Sc3nc(-c4ccccc4)c4cc(Cl)ccc4n3)C2=O)c1 (stereo not given)	n	n	n	x	n	n
CCn1c(COc2ccc(Cl)cc2)nnc1SC1CCc2ccccc2C1=O (stereo not given)	7.1	n	x	x	x	n
CCOC(=O)CCc1c(C)nc(SCC(=O)O)c(C#N)c1C	n	32.2	n	n	n	n
Cc1cc(NC(=S)NC(=O)C2CC2)ccc1Br	n	n	x	x	x	n
CCCCN1CNC(=S)N(c2ccc(C(=O)OCC)cc2)C1	n	n	x	x	x	n
CCCCN(C(=O)Cc1cccs1)c1nnc(-c2cccnc2)s1	5.8	n	n	n	n	n
Cc1cccc(C)c1-n1c(SCC(=O)N2CC(=O)Nc3ccccc32)nc2ccccc2c1=O	n	n	x	x	x	n
Cn1cc(Br)c(C(=O)Nc2nccs2)n1	n	31.7	x	x	x	n
O=C1C2CCCN2C(c2ccc(Cl)cc2)N1c1nccs1 (stereo not given)	n	n	n	n	n	n
COC(=O)N/N=C/c1ccc(-c2ccc(C)c(Cl)c2)o1	7.5	n	x	x	x	n
O=C(CSc1nnc(-c2ccc(F)cc2)c2ccccc12)Nc1c(F)cccc1F	n	36.9	x	x	x	n
O=C(CSc1nnc(-c2ccc(F)cc2)c2ccccc12)Nc1ccccc1	n	n	x	x	x	n
COc1ccc(N(CC(=O)N2CCN(C)CC2)S(C)(=O)=O)cc1OC	n	50	n	n	n	n
COc1cccc(NC(=O)c2oc3ccccc3c2NC(=O)c2ccc3c(c2)OCO3)c1	5.0	n	x	n	x	n
O=C(Cn1cnc2c(oc3ccccc32)c1=O)NCC1CCCO1 (stereo not given)	n	27.1	n	n	n	n
COc1ccc(S(=O)(=O)N(C)CC(=O)N2CCC(C(N)=O)CC2)cc1Cl	n	n	x	x	x	n
CCOC(=O)c1sc(NC(=O)CSc2nc3ccccc3s2)c(C(=O)OCC)c1C	n	40	x	x	x	n
CCOC(=O)Cc1csc(NC(=O)CC)n1	n	n	x	n	x	n
SMILES	MRP-1 activ	Measles CPE	sEH act	MRP reversal	sEH inh	sdo1 growth
CCCOC(=O)Nc1ccc(S(=O)(=O)Nn2cnnc2)cc1	n	n	x	n	x	n
COc1ccc(CN=C2NC(=O)CC(C(=O)Nc3ccccc3C)S2)cc1 (stereo not given)	6.0	n	x	x	x	n
O=C(Cc1ccc(F)cc1)N/N=C/c1ccncc1	n	n	x	x	x	n
O=C(Nc1nc(-c2ccccc2)ns1)c1cccs1	n	33	x	n	x	n
Cc1cc2oc(C(=O)N(Cc3ccccc3)C3CCS(=O)(=O)C3)cc(=O)c2cc1Cl (stereo not given)	n	n	n	n	n	n
C=CCn1c(N2CCCCCC2)nc2c1c(=O)n(C)c(=O)n2C	n	n	n	n	n	n
O=C(Nc1ccc(Cl)cc1F)C1CC1	n	n	x	x	x	n
COC(=O)/C=C/c1ccc(OC(=O)c2ccncc2)cc1	n	n	x	x	x	n
[O-]/[N+](=C\c1ccc(OC(F)F)cc1)c1ccccc1	n	42	n	x	n	n
CC(Sc1nnc(Cn2c(=O)sc3ccccc32)n1C)c1ccccc1 (stereo not given)	n	51	x	n	x	n
COCCN(C(=O)Cc1cccs1)c1nnc(-c2cccnc2)s1	n	20	n	n	n	n
O=C(COc1cccc2ccccc12)NNC(=O)c1cnccn1	n	n	x	x	x	n
CC(=O)C1C(c2ccc(Br)cc2)C2C(C)=NN=C2CC1(C)O (stereo not given)	n	n	x	x	x	n
CN(Cc1ccccc1)c1ncnc2c1cnn2-c1ccccc1	5.3	n	n	n	n	n
CC1(C)O[C@@H]2C[C@H]3[C@@H]4CCC5=CC(=O)C=C[C@]5(C)[C@@]4(F)[C@@H](O)C[C@]3(C)[C@]2(C(=O)CO)O1	7.2	n	x	n	x	n
COC(=O)c1ccc(COC(=O)CCc2nc(-c3ccccc3)c(-c3ccccc3)o2)cc1	n	n	n	n	n	n
CCn1c(SCC(=O)NCc2cccs2)nnc1-c1ccncc1	n	n	n	n	n	n
CC(=O)c1ccc(NC(=O)CN2C(=O)/C(=C/C(C)=C/c3ccccc3)SC2=S)cc1	8.5	x	x	x	x	n
C=C(C(=O)c1ccccc1)C(CC(=O)c1ccccc1)c1ccccc1 (stereo not given)	n	n	x	x	x	n
CCC(=O)c1ccc(N2CCOCC2)c(F)c1	7.7	n	n	n	n	n
CN1c2ccccc2C(C)(C)C12CC(c1cccc(S(=O)(=O)N3CCCC3)c1)=NO2 (stereo not given)	n	54	x	x	x	n
COC(=O)N/N=C/c1ccc(-c2cc(Cl)cc(Cl)c2)o1	8.5	n	x	x	x	n
CC(C)C(NC(=O)OCc1ccccc1)C(=O)NC1CCCCC1 (stereo not given)	n	n	x	x	x	n
Cc1cc(C)n(-c2ccc(C(=O)Nc3cccc(S(=O)(=O)N(C)C)c3)cc2)n1	5.8	n	x	x	x	n
CC(NC(=O)/C=C/c1ccco1)c1nc2ccccc2n1Cc1cccc(Cl)c1 (stereo not given)	n	n	x	x	x	n
SMILES	MRP-1 activ	Measles CPE	sEH act	MRP reversal	sEH inh	sdo1 growth
CNCCOc1nc(N2CCOCC2)nc(C)c1[N+](=O)[O-]	n	56	x	x	x	n
N#CC(C(=O)NC1CCCCC1)=C1CCCCCC1	n	34.1	x	x	x	n
O=C1c2ccccc2-c2nc3ccccc3n21	8.3	n	n	n	n	n
COc1ccc(/C=N/NC(=O)c2ccncc2)cc1CSc1nc2ccccc2s1	n	n	x	x	x	n
N#Cc1c(-c2ccccc2)[nH]c(=S)[nH]c1=O	4.7	n	n	n	n	n
COc1ccc(C(=O)/C=C/Nc2ccc(S(=O)(=O)Nc3onc(C)c3C)cc2)cc1	n	43	x	x	x	n
CCOC(=O)CN(C(=O)CSc1nnc(COc2ccc(OC)cc2)n1C)c1ccccc1	5.6	n	n	n	n	n
C[C@]12C=CC(=O)C=C1CC[C@H]1[C@@H]3C[C@@H](O)[C@](O)(C(=O)CO)[C@@]3(C)C[C@H](O)[C@@]12F	5.2	n	x	x	x	n
COCC(C)n1c(C)cc(C(=O)COC(=O)CN=C2NS(=O)(=O)c3ccccc32)c1C (stereo not given)	n	n	x	x	x	n
Cc1ccc2oc(=O)c3cnn(CC(=O)Nc4cc(-c5cccc(F)c5)no4)c3c2c1	n	n	x	x	x	n
COc1ccc(N(CC(=O)Nc2cccc(N(C)S(C)(=O)=O)c2)S(C)(=O)=O)cc1OC	n	43	n	n	n	n
O=C(c1nc2ncccn2n1)N1CCN(c2ccc(F)cc2)CC1	n	n	n	n	n	n
Cc1cc(/C=N/NC(=O)c2cccs2)c(C)n1-c1ccccc1	n	77	n	x	n	n
